# Measurements taken from ChEMBL document CHEMBL1157539, “Thousands of chemical starting points for antimalarial lead identification” (Nature, 2010).
# Columns and labels:
# Assay type in all cases: functional
# Plasmodium falciparum [1] = test: GSK_TCMDC: Inhibition of Plasmodium falciparum 3D7 in whole red blood cells, using parasite LDH activity as an index of growth. Test compounds present at 2uM
# Plasmodium falciparum [2] = test: GSK_TCMDC: Inhibition of Plasmodium falciparum Dd2 in whole red blood cells, using parasite LDH activity as an index of growth. Test compounds present at 2uM
# HepG2 = test: GSK_TCMDC: Percent inhibition of human HepG2 cell line. Test compounds present at 10uM.
SMILES,Inhibition (Plasmodium falciparum [1]) [%],Inhibition (Plasmodium falciparum [2]) [%],Inhibition (HepG2) [%]
CCOc1ccc2nc(C)cc(N/N=C/c3cccc([N+](=O)[O-])c3)c2c1,100,93,7
COc1cccc(C(=O)NC(c2ccccc2OC)c2cc(Cl)c3cccnc3c2O)c1 (configuration not stated),91,36,58
COc1ccc(-c2nc(NC(=O)COc3ccc(C(C)=O)cc3)sc2C)cc1,98,58,0
N=C(N)Nc1nc(-c2ccc(NC(=O)Nc3cccc(-c4csc(NC(=N)N)n4)c3)cc2)cs1,94,80,0
NCCC(=O)Nc1ccc(-c2cnc3[nH]cc(-c4ccc(C(=O)O)cc4)c3c2)cn1.O=C(O)C(F)(F)F,99,67,0
Cc1cccc(Cn2c(C(N)=O)nn(-c3ccc([N+](=O)[O-])cc3C#N)c2=S)c1,100,48,1
CNCC(C)(C)c1nc(-c2ccc(Cl)c(O)c2)c(-c2ccncc2)[nH]1.Cl,98,96,46
CC1c2cccc(O)c2CCN1CCc1ccc(Cl)c(Cl)c1.Cl (configuration not stated),100,99,18
Cc1noc(C)c1C(=O)N1CCc2cc3nccc(N4CCN5CCC[C@H]5C4)c3cc21,93,9,7
Fc1cccc(-c2ccc3c(c2)CC(NCc2c[nH]c4cnccc24)C3)c1 (configuration not stated),100,68,24
CC(NC(=O)c1ccc(O)c(-c2ccc(Cl)c(Cl)c2)c1)C(=O)NCCN1CCOCC1 (configuration not stated),87,7,2
N#CC(c1ccc(Cl)cc1)c1ccc2c(C(F)(F)F)cc(C(F)(F)F)nc2n1 (configuration not stated),97,54,68
CN1CCCN(c2ccnc3cc4c(cc23)N(C(=O)c2ccc(Cl)cc2Cl)CC4)CC1.Cl,100,51,6
CCCCCCN1CCCN(Cc2ccc(C(=O)Nc3ccc(CC)cc3)cc2)CC1.O=C(O)C(F)(F)F,97,50,53
CC(C)CCNC(=O)c1cnc2c(O)cccc2c1Nc1cccc(NC(=O)c2ccc(F)cc2)c1.O=C(O)C(F)(F)F,93,43,51
O=C(/C=C/c1cc([N+](=O)[O-])ccc1Cl)N1CCC(CCN2CCC(c3c[nH]c4ccccc34)CC2)CC1,92,26,25
O=C(/C=C/c1ccc(Cl)c(Cl)c1)NCCCCCN1CCCC(C(=O)Nc2ccc(F)c(Cl)c2)C1 (configuration not stated),99,2,28
Cc1c[nH]c(CCNC(=O)c2cc(-c3ccc(Cl)cc3)cs2)n1,100,7,12
CCCCN(C)CC#Cc1ccc(-c2ccc3[nH]c(C)c(Br)c(=O)c3c2)cn1,98,93,3
CCCCCC(NCCCC)c1ccc(OCCOc2ccc(C(CCCCC)NCCCC)cc2)cc1.Cl (configuration not stated),88,96,99
Cc1c(CCc2cccc(F)c2F)[nH]c2ccccc2c1=O,91,90,41
COc1ccc(CNCc2ccccc2)cc1-c1ccc(S(=O)(=O)NCCN2CCCC2)cc1.O=C(O)C(F)(F)F,96,39,38
CS(=O)(=O)CCNCc1ccc(-c2cc3c(Nc4ccc(OCc5cccc(F)c5)c(Cl)c4)ncnc3s2)[nH]1,99,95,5
O=C(/C=C/c1ccc(Cl)c(Cl)c1)NCCCCCN1CCC(c2c[nH]c3c(-c4ccccc4)cccc23)CC1,99,40,74
CCOC(=O)c1cc(C(=O)OC)c2ccccn12,97,2,44
COc1cc(NC(=O)/C=C/c2ccc(-c3ccccc3)cc2)ccc1OCCN(C(C)C)C(C)C.Cl,94,62,58
Cc1cc(NCCC(=O)Nc2ccccc2)nc(NCCc2cccnc2)n1.O=C(O)C(F)(F)F,84,4,0
CN(C)CCOc1cc(NC(=O)c2ccc(-c3ccc(Cl)cc3Cl)cc2)ccc1-c1ccccc1,98,26,45
COc1ccc(CNCc2cccc(-c3csc(-c4nc5ccccc5[nH]4)c3)c2)cc1.O=C(O)C(F)(F)F,100,22,17
